Measurements reported in PubChem BioAssay (NCI).
Compounds without any hit were thinned out: in the full panel of roughly 83,000, 20% have a hit.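 Single-concentration screen, 48 h exposure, 96-well plates. Endpoint: percent growth. Below 10 = active.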 Activity calls are given as the source filed them.

tested on: SNB-19 CNS; assay: NCI-60 one-dose screen, 48 h (100 = growth as untreated, 0 = no growth, -100 = all killed); conditions: 10 µM unless noted
Method: Growth inhibition of the SNB-19 human tumor cell line is measured as a screen for anti-cancer activity. Cells are grown in 96 well plates and exposed to the test compound for 48 hours. Compounds are tested at a single concentration, which is 10^-5 M for most compounds. The reported endpoint is percent growth (GI% or GIPRCNT), where numbers from 0 - 100% represent growth inhibition, and numbers from -100% - 0 represent cell death. For example, a value of 40 represents 60% growth inhibition. A value of 0 means no net growth occurred over the course of the experiment. A value of -40 indicates 40% of cells at the beginning of the experiment died by the end of the experiment. A value of -100 means all cells are dead at the end of the experiment.
NCI-60 Human Tumor Cell Lines Screen was performed using the standard one-dose NCI protocol, which is described in more detail at https://dtp.cancer.gov/discovery_development/nci-60/default.htm.
Compounds with GIPRCNT values below 10 were considered active. Activity score was based on GIPRCNT using the following formula: […]
Score is 0 for GIPRCNT values of 100 or above, 50 for GIPRCNT values of 0, and 100 for GIPRCNT values of -100.

Row | SMILES | growth
1 | Nc1ncnc2c1c(C(=O)NO)cn2C1OC(CO)C(O)C1O (stereo not given) | 11.9% (inactive)
2 | OC1(c2ccccc2F)c2ccccc2C2=NCCN21 (stereo not given) | 108% (inactive)
3 | CCOP(=O)(OCC)Oc1ccc(Sc2ccc(OP(=O)(OCC)OCC)cc2)cc1 | 100% (inactive)
4 | N#C[Se]CCCNS(=O)(=O)C1CC2C=CC1C2 (stereo not given) | -42.3% (active)
5 | C/C(=N/OC(=O)N(C)C)c1cc(Cl)ccc1Cl | 101% (inactive)
6 | C1CN1c1nc(N2CC2)nc(N2CC2)n1 | 35.9% (inactive)
7 | CN1CC2CCC(C1)C2=O | 105% (inactive)
8 | O=C(/C=C/c1ccccc1)N[C@@H](CO)Cc1cnc[nH]1 | 103% (inactive)
9 | Cc1cccc(N(C)c2cccc3c2C(=O)[Se]C3)c1C | 58.8% (inactive)
10 | C[C@]12CCc3sc(-c4ccc(Cl)cc4)nc3C1=CC[C@@H]1[C@@H]2CC[C@]2(C)C(=O)CC[C@@H]12 | 56.2% (inactive)
11 | CC(/C=N/N=C(N)N)=N/N=C(N)N | 87.3% (inactive)
12 | Cc1ccc(C[As+](c2ccccc2)(c2ccccc2)c2ccccc2)cc1 | 17.2% (inactive)
13 | NS(=O)(=O)c1nc[nH]c1[N+](=O)[O-] | 105% (inactive)
14 | CC1(C)N=C(N)N=C(N)N1c1ccc(CCCCc2ccc(S(=O)(=O)F)cc2)c(Cl)c1 | 38.7% (inactive)
15 | O=C1C=CC(=O)C2C1C1(Cl)C(Cl)=C(Cl)C2(Cl)C1(Cl)Cl (stereo not given) | 73.8% (inactive)
16 | C[C@@H]1CC[C@@H]2[C@@H]1[C@H](OC(=O)/C=C/C1CCCCC1)[C@]1(C3CCCCC3)C[C@@H](OC(=O)CO)[C@@]2(C)O1 | 85.8% (inactive)
17 | CC(=O)O[C@H]1C[C@H](O[C@H]2[C@@H](O)C[C@H](O[C@H]3[C@@H](O)C[C@H](O[C@H]4CC[C@@]5(C)C(CCC6C5C[C@@H](O)[C@]5(C)[C@@H](C7=CC(=O)OC7)CC[C@]65O)C4)O[C@@H]3C)O[C@@H]2C)O[C@H](C)[C@H]1O[C@@H]1O[C@H](CO)[C@@H](O)[C@H](O)[C@H]1O (stereo not given in full) | -100% (active)
18 | CC1(C)N=C(N)N=C(N)N1c1ccc(CCC(=O)Nc2cccc(S(=O)(=O)F)c2)cc1 | 51.9% (inactive)
19 | CCOC(=O)C1(c2ccccc2)CCN(CC(=O)c2ccc(NC(C)=O)cc2)CC1 | 102% (inactive)
20 | CCC(CC)(c1ccccc1)C(OC(N)=O)c1ccccc1 (stereo not given) | 88.1% (inactive)

Row | SMILES | growth
21 | C/C(=N/OC(=O)N(C)C)c1ccc(Cl)cc1Cl | 103% (inactive)
22 | O=C1NC(=O)C(O)(C2(O)C(=O)NC(=O)NC2=O)C(=O)N1 | 96.1% (inactive)
23 | C=CC(=O)NC(O)C(Cl)(Cl)Cl (stereo not given) | 105% (inactive)
24 | O=C(O)C1(Br)CC12c1ccccc1-c1ccccc12 (stereo not given) | 104% (inactive)
25 | ClCCN(CCCl)C(c1ccccc1)c1ccc(Cl)cc1 (stereo not given) | 81.6% (inactive)
26 | Cc1ccc2oc(=O)c3c(c2c1)OC(N)=C(C#N)C3c1ccco1 (stereo not given) | 96.9% (inactive)
27 | CC(C)(NC(=O)c1nn(CCCCCF)c2ccccc12)c1ccccc1 | 106% (inactive)
28 | O=C(O)c1[nH]c(=O)[nH]c(=O)c1F | 91.4% (inactive)
29 | Oc1c(Br)cc(Br)cc1Br.[Cu+2] | 118% (inactive)
30 | CC(=O)N(C)C1=Nc2ccc(Cl)cc2C(c2ccccc2)=[N+]([O-])C1 | 96.3% (inactive)
31 | O=C(CCc1ccco1)NC1CCN(CC2(c3ccc(Cl)cc3)CCC2)CC1 | 15% (inactive)
32 | OC1(c2ccc(Cl)cc2Cl)c2ccccc2C2=NCCN21 (stereo not given) | 101% (inactive)
33 | Cc1cc(NC(=O)CCc2ccc(N3C(N)=NC(N)=NC3(C)C)cc2)ccc1S(=O)(=O)F | 45% (inactive)
34 | O=C(O)CNC(=O)c1ccccc1 | 98.6% (inactive)
35 | CC(=O)Nc1ccc(C=C2C(=O)NC(=O)NC2=O)cc1 | 98.4% (inactive)
36 | Nc1c(Br)cc2c3c(cccc13)-c1ccccc1-2 | 92.9% (inactive)
37 | OB([O][Hg][c]1ccccc1)[O][Hg][c]1ccccc1 | 5.87% (active)
38 | CCC(C)(C)O | 104% (inactive)
39 | ClCCN(CCCl)c1nc(Cl)c(C2CC(c3ccc(Cl)cc3)=NN2c2cc(Cl)cc(Cl)c2)s1 (stereo not given) | 88.1% (inactive)
40 | C/C1=C/C(=O)O[C@@H]2C[C@@H](CC[C@H](C)/C=C\C=C\CC1)O[C@@](OCCc1ccccc1)([C@@H]1CSC(=O)N1)C2 | 21.5% (inactive)
